Test results taken from PubChem BioAssay (NCI).
Values joined by “and” are separate entries in the source; they are usually repeats but may differ in a detail not shown here. Equal entries are not always repeated. The panel holds about 83,000 compounds, 20% with a hit somewhere; the sample as a whole holds those more often.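 Cell lines were cultured in 96-well plates, exposed to a single compound concentration, and assessed for percent growth 48 hours later.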 A number with no mark means an inactive call. Active and inactive are the calls of the source. The calls were made as follows: active = growth percent below 10; inactive = the rest.

These compounds were tested on MDA-MB-468 breast (assay: NCI-60 one-dose screen, 48 h (100 = growth as untreated, 0 = no growth, -100 = all killed)). Conditions: 10 µM unless noted.
`Cc1c(C(=O)O)nnn1-c1nccs1` showed a growth of 107%.
For `COc1ccc(-c2cc(=O)[nH]c3c(OC)c4ccccc4c(OC)c23)cc1`, the growth was -0.192% (active).
Compound `O=C(CN1CCCCCC1)Nc1nc2ccc(NCc3ccc(Cl)cc3)cc2s1` has a growth of 85.2%.
With `COc1ccc(CCNC(=S)NN)cc1OC` the growth was 128%.
Work on `C#Cc1ccc(-n2c(/C=C/c3cc(OC)cc(OC)c3)nc3ncccc3c2=O)cc1` yielded a growth of 37.4%.
`COc1ccc(NC(=O)c2cccc(C3CCc4c(cc(OC)c(OC)c4OC)O3)c2)cc1` (stereo not given) was tested, and the growth was 22%.
`COc1cc2oc(-c3cccc(NC(=O)[C@@H](N)C(C)C)c3)cc(=O)c2c(OC)c1OC` gave a growth of 99.5%.
With `COc1cc(Cl)cc(-c2nn(C(=O)NCCN3CCOCC3)cc2-c2ccncc2)c1` the growth was 27.6%.
`O=C(Nc1ccc(Nc2cc(Nc3ccccc3)ncn2)cc1)Nc1cc(C(F)(F)F)ccc1F` showed a growth of 55.3%.
Compound `OB(O)c1cccc(-c2nc3ccc4[nH]ncc4c3c3c2CCCC3)c1` has a growth of 59.3%.
With `O=C1Nc2ccc(Br)cc2C1=O` the growth was 109%.
With `Cc1ccc(-c2nn(Cc3cn(-c4cc(C)nc5ccccc45)nn3)c3ncnc(N)c23)cc1` the growth was 15.4%.
With `Cc1cccc(-c2cn3ccnc3c(-c3ccc4ncn(Cc5ccccc5)c4c3)n2)c1` the growth was 83.4%.
`Fc1cccc(CNc2c3ccccc3nc3ccccc23)c1` was tested, and the growth was 0.607% (active).
In the case of `O=C(CCl)c1ccc2c(c1)Nc1ccccc1S2`, the growth is reported as 75.7% and 64.9%.
With `Cc1cccc(NC(=O)c2sc3nc4c(cc3c2N)CN(Cc2ccccc2)CC4)c1C` the growth was 24.4%.
For `CC1=C(C(=O)Nc2ccc(F)cc2)C(c2ccccc2)C2=C(CC(C)(C)CC2=O)N1` (stereo not given), the growth was 67.7%.
Work on `O=C1/C(=C/c2cn(-c3ccccc3)nc2-c2ccccc2)SC(=S)N1CCc1ccccc1` yielded a growth of 103%.
`O=C(CCCCl)NNc1nccc(Nc2ccc(S(=O)(=O)Nc3ccncc3)cc2)n1` was tested, and the growth was 116%.
In the case of `C=C1C(=O)O[C@H]2[C@H]1CCC(/C=N/c1ncc(Br)cc1N)=C\CC[C@@]1(C)O[C@@H]21`, the growth is reported as -51% (active).
Compound `Cc1ccc(-n2cc(/C=C/C(=O)c3ccc(O)cc3)c(-c3ccc(S(C)(=O)=O)cc3)n2)cc1` has a growth of 93.8%.
`O=C(O)CC1Cc2ccccc2C1C(=O)O` (stereo not given) gave a growth of 106%.
`COc1ccc(Cn2cc(COc3ccc4c5ccnc(C)c5n(CCCc5ccccc5)c4c3)nn2)cc1` was tested, and the growth was 62.5%.
`COc1ccc(OC)c(C(=O)c2oc3ccc(Br)cc3c2N)c1` gave a growth of 23.6%.
`Cc1cc(/C=C\c2ccc3ccccc3[n+]2C)c(O)c2ncccc12` was tested, and the growth was -27% (active).
In the case of `Oc1c(Cl)cc(Cl)c2cccnc12`, the growth is reported as 61% and 42.6%.
`O=C1Cc2cc(CCN3CCN(c4nsc5ccccc45)CC3)c(Cl)cc2N1` showed a growth of 49.1%.
In the case of `Cn1cc(-c2csc(-c3c[nH]c4ccccc34)n2)c2cccnc21`, the growth is reported as -22% (active).
In the case of `Cc1cc2cc3ccc(N(C)C)cc3nc2cc1N`, the growth is reported as -56.8% (active).
In the case of `C/C(=C(/c1ccc(O)cc1)c1ccc(OCCN(C)C)cc1)c1ccccc1`, the growth is reported as 58.4%.
For `CC(=O)c1cc(C(=O)c2ccc3c(c2)Sc2ccccc2N3)n2ccccc12`, the growth was 3.96% (active).
Compound `N=C(N)c1ccc(S(N)(=O)=O)cc1` has a growth of 96.8%.
`O=C1Nc2ccccc2/C1=N\c1nnc(-c2ccccc2)o1` was tested, and the growth was 69.6%.
`CCN(CC)CCCNc1cccc2c(SCc3ccccc3)ccnc12` gave a growth of 88.3%.
`CN1CCN(Cc2ccc(NC(=O)c3cccc(C#Cc4cnc(N)c5ncccc45)c3F)cc2C(F)(F)F)CC1` was tested, and the growth was 70.6%.
`COc1cc([C@H]2OC[C@H]3[C@@H]2CO[C@@H]3c2ccc(O)c(OC)c2)ccc1O` gave a growth of 100%.
For `S=C(SSC(=S)N(c1ccccc1)c1ccccc1)N(c1ccccc1)c1ccccc1`, the growth was 107%.
`CC(C)(Sc1cc(C(C)(C)C)c(OC(=O)CCCC(=O)O)c(C(C)(C)C)c1)Sc1cc(C(C)(C)C)c(OC(=O)CCCC(=O)O)c(C(C)(C)C)c1` was tested, and the growth was 54.1%.
For `CCN1CCN(Cc2cn(CC(=O)Nc3ccc4c(ccn4Cc4ccccc4)c3)nn2)CC1`, the growth was 97.2%.
For `Nc1nc2c(c3ncccc13)C(c1ccc(Cl)c(Cl)c1)Cc1ncccc1-2` (stereo not given), the growth was -6.48% (active).
